# Screening data (PubChem BioAssay)
# Only some compounds are listed: those with a hit (about 2.8% of all), similar ones and a draw of the others.
# ATXN2 expr inh: reduces ATXN2 reporter expression in HEK-293 cells | HEK-293 ATXN2-luciferase reporter, luminescence, 24 h | Potency, µM (highest dose often 57 µM), without a hit: at the highest dose activity change, negative = inhibition, usual class: inhibitors | 360,000 tested, 0.72% active | AID 1745845; also: % is scaled to controls: 0 for no effect and ±100 for the full control effect; nearly all actives have a fitted effect of over 55% in size
#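 ATXN2-luciferase reporter cells (luciferase flanked by upstream and downstream ATXN2 gene portions) were treated 24 h at 37 °C with compounds at up to 57 uM. SteadyGlo luminescence gave expression; GF-AFC fluorescence gave viability.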
# ATXN viability: viability counter-screen for ATXN expression inhibitors. S2 cells (HEK-293 line with an ATXN2-luciferase reporter) viability, CellTiter-Fluor protease fluorescence, 24 h. Potency, µM (top dose mostly 56.7 µM), usual class: cytotoxic. 400,000 tested, 0.49% active. AID 651635; also: nearly all actives have a fitted effect of over 40% in size
# HttQ103 aggreg: mutant huntingtin aggregation inhibition. PC12 HttQ103-GFP aggregates, Acumen cytometry, 40 h. Potency, µM (series often up to 46.1 µM), without a hit: at the top dose activity change, negative = inhibition, actives largely listed as inhibitors. 220,000 tested, 1.1% active; also: % is scaled to controls: 0 for no effect and ±100 for the full control effect; nearly all actives have a fitted effect of over 60% in size
#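 Steps: seed 1500 PC12 HTTQ103-GFP cells/well; add tebufenozide, 100 nM final; add compound titration; add ATPLite reagent; quantify GFP aggregates by laser scanning cytometry.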
# TGFb inhibitor: blocks TGF-b signaling. HepG2 CAGA-GFP TGF-b/SMAD3 reporter, GFP fluorescence, 18 h; TGF-beta stimulated, 500 pg/mL final. Potency, µM (titrated, usually from 46.1 µM), without a hit: top-dose activity, negative = inhibition, hits mostly inhibitors. 410,000 tested, 1.2% active. AID 588855; also: % is scaled to controls: 0 for no effect and ±100 for the full control effect; nearly all actives have a fitted effect of over 65% in size
#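 HEPG2 CAGA-GFP cells (1000/well, DMEM with 1% FBS) were pre-incubated 2 h at 37 degrees C, given compound by pin tool, then stimulated with TGF-beta at 500 pg/mL final for 18 h before per-cell GFP fluorescence imaging.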
# HTT ATP protect: cytoprotection in Huntington HTT-Q103 PC12 cell model | 230,000 tested, 0.14% active | PC12 HTT-Q103 induced, cytoprotection, ATP luminescence, 40 h | Potency, µM (highest dose often 56.4 µM), inactives show cytoprotection (ATP increase), hits mostly activators; also: % of control where 0% means no effect; nearly all actives have a fitted effect of over 45% in size
#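 ATP quantification (ATPlite) reports survival of PC12 cells in which tebufenozide, 100 nM final, switches on Htt exon 1 with 103 glutamines linked to GFP; compounds are titrated.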
# HepG2 tox: HepG2 cytotoxicity, counter-screen for TGF-b inhibitors; 410,000 tested, 0.76% active; Potency, µM (doses to about 46.1 µM), for the others: top-dose activity change, negative = cytotoxicity, hits mostly cytotoxic; AID 588856; HepG2 CAGA-GFP viability, ATP luminescence, 18 h
#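 HepG2 CAGA-GFP cells (1000/well, DMEM with 1% FBS) received compound, then TGF-beta at 500 pg/mL final, and were incubated 18 hours at 37 degrees C. Viability was read by CellTiter-Glo luminescence. Media-only wells were set as complete cell-killing and DMSO as no toxicity.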
# * hit, by the source's call; i = inactive; ? = inconclusive; . = not tested or not shown; [ ] = dose if it differs, or a comment. Calls follow the shape of the dose curve; as a rule, active = well fitted curve in the direction sought with a large enough effect; inconclusive = small, poorly fitted or top-dose-only effect, or another doubt; inactive = no such curve, though single readings can be large; an effect the other way counts as inactive or inconclusive. Potency is read from the fitted curve at half-maximal effect.
SMILES,ATXN2 expr inh,ATXN viability,HttQ103 aggreg,TGFb inhibitor,HTT ATP protect,HepG2 tox
COc1cccc(CNCCc2c[nH]c3ccccc23)c1OCc1ccccc1,?,i,-22.1%,?,13.9%[10 µM],11.2µM*
CC(=O)NC1(c2ccc(F)cc2)CCN(C(=O)Nc2ccc(F)cc2F)CC1,-16.6%,?,3.16µM*,-1.7%,-96.7%[10 µM],13.4%
COCCNc1nc(NCCOc2ccccc2)c2sc(-c3ccccc3)cc2n1,?,.,.,?,.,-69.4%
Cc1cccnc1-c1cccc2c1OC(CNC(=O)/C=C/c1cccs1)C2 (stereo not drawn),.,i,.,.,.,.
O=C(CCCSc1nc2ccccc2[nH]1)N1CCN(c2ccccc2)CC1,1.7%,i,-25.8%,-15.4%,-17.1%,-18.9%
COc1cccc(CNC(=O)c2c(OC)cc(=O)n3c2CCN(C(=O)c2ccc(C)nc2)CC3)c1,.,i,.,.,.,.
COc1ccc(OC)c(NC(=O)c2cccc(N3C(=O)C4C5C=CC(C6CC56)C4C3=O)c2)c1 (stereo not drawn),.,14.1µM*,.,?,.,-16.0%
Cc1csc2c(N3CCN(C(=S)Nc4ccc(C(F)(F)F)cc4)CC3)ncnc12,.,i,-3.6%[9.22 µM],?,10.4%[10 µM],-33.7%
COc1cc(OC)c(S(=O)(=O)Nc2ccc(C)cn2)cc1NC(C)=O,10.1%,i,-6.3%,-12.6%,14.9%[10 µM],10µM*
COCCNC(=O)CN(C(=O)CCC(=O)Nc1ccccn1)c1ccccc1OC,6.9%,i,.,-25.5%,.,-4.6%
Cc1cc(C(=O)CSc2nnc(-c3ccco3)o2)c(C)n1-c1ccc2c(c1)OCCO2,-13.7%,i,8.91µM*,-2.2%,10.2%[10 µM],-1.0%
N#CC(C#N)=C1C=CC=CN1/C(=C\c1ccco1)C(=O)c1ccc(-c2ccccc2)cc1,?,?,7.08µM*,7.08µM*,4.4%[10 µM],11.2µM*
CCC(=O)NC(c1ccccc1OC)c1ccc2cccnc2c1O (stereo not drawn),?,?,3.16µM*,2.51µM*,-71.6%[10 µM],3.55µM*
C/C(=N/NC(=O)CN(c1ccccc1)S(=O)(=O)c1ccccc1)c1ccccc1O,.,?,.,7.08µM*,.,5.62µM*
COc1cccc(OCCn2cc(C=O)c3ccccc32)c1,-18.2%,i,.,3.55µM*,.,-30.7%
OC[C@@H]1CN(Cc2ccc(-c3ccccc3)cc2)C[C@H](n2cnc3c(NC4CCC4)ncnc32)O1,?,17.8µM*,.,?,.,-19.5%
C[S+](C)CC(=O)c1ccc2ccccc2c1,.,.,.,24.1%,.,-12.4%
Cc1sccc1C1C(C#N)=C(N)SC(N)=C1C#N,.,.,13.0%,.,5.0%[1.9 µM],.
CNC(=O)c1c(I)c(NC(=O)CCCCC(=O)Nc2c(I)c(C(=O)O)c(I)c(C(=O)NC)c2I)c(I)c(C(=O)O)c1I,-4.5%,i,.,.,.,.
COC1CCC(N(C(=O)C2CCC(C)CC2)c2cc(C3=CCCCC3)sc2C(=O)O)CC1 (stereo not drawn),-0.9%,.,.,.,.,.
CN1C(=O)N(C)C2=NNC=NC2(O)C1=O (stereo not drawn),.,.,.,.,-21.3%,.
CCCCC(=O)NC(c1ccccc1Cl)c1ccc2cccnc2c1O (stereo not drawn),2.82µM*,?,.,?,.,-32.5%
O=C(CCl)NCCCCCCCCCNC(=O)CCl,-38.2%,10µM*,3.1%[9.22 µM],?,7.8%[10 µM],-40.4%
CN(C)CC(C)(O)c1ccc2c(c1)CN(Cc1cnn(-c3ccccc3)c1)CCO2 (stereo not drawn),.,i,.,.,.,.
C=CCSc1nc2ccccc2n1C(=O)/C=C/c1cc(OC)c(OC)c(OC)c1,10µM*,3.55µM*,?,?,43.4%,11.2µM*
SMILES,ATXN2 expr inh,ATXN viability,HttQ103 aggreg,TGFb inhibitor,HTT ATP protect,HepG2 tox
Cc1ccc(NC(=O)CCN2C(=O)NC3(CCCC3)C2=O)cc1,-0.8%,i,.,-0.2%,.,-6.8%
CCCC(=O)NC(c1ccc(OC)cc1)c1ccc2cccnc2c1O (stereo not drawn),1.89µM*,.,?,?,-64.1%[10 µM],-8.7%
COc1cc([C@@H]2c3cc4c(cc3[C@@H](OC3OC5COC(C)OC5C(O)C3O)[C@H]3COC(=O)[C@H]23)OCO4)cc(OC)c1O (stereo partly drawn),.,.,.,.,-141.4%,.
CCc1cnc(Nc2nc(C(N)Cc3ccc(Cl)cc3)cs2)nc1 (stereo not drawn),?,.,.,?,.,-109.5%
O=C(NC(c1ccc(-c2ccccc2)cc1)c1cnccn1)C1CCN(Cc2ccc(Oc3ccccc3)cc2)CC1 (stereo not drawn),?,?,.,?,.,-61.6%
CC1(C)C[C@](C)(C(=O)c2ccccc2)C=C1c1ccccc1,.,.,.,.,0.5%,.
CCc1ccc(C2Sc3ccccc3NC3=C2C(=O)c2ccccc23)cc1 (stereo not drawn),-37.2%,28.2µM*,.,11.2µM*,.,-32.7%
O=C1OC(Nc2nc(-c3ccc(F)cc3)cs2)c2ccccc21 (stereo not drawn),-37.6%,?,.,11.2µM*,.,-39.6%
Oc1ccc(-c2nc3ncccn3c2Nc2ccc3c(c2)OCCO3)cc1,1.7%,i,17.0%,13.8%,-20.9%,19.6%
COc1c(OC(C)=O)ccc(/C=C/c2ccc3ccccc3n2)c1[N+](=O)[O-],-40.9%,22.4µM*,?,?,-3.3%[10 µM],-52.7%
CCOc1ccc(Nc2nc(N)c(C(=O)c3ccccc3Cl)s2)cc1,.,.,.,3.55µM*,.,-45.6%
Cc1ccccc1/C=N/NC(=O)Cn1cnc([N+](=O)[O-])n1,2.4%,i,18.7%,0.0%,-12.9%[10 µM],-3.2%
C=CC[N+]1([C@H]2C[C@H]3[C@@H]4CC[C@H]5C[C@H](OC(C)=O)[C@@H](N6CCCCC6)C[C@]5(C)[C@H]4CC[C@]3(C)[C@H]2OC(=O)CC)CCCCC1,0.8%,?,.,.,.,.
C#Cc1cccc(C(=O)NCc2nc(-c3ccccc3NC(=O)C3CCCO3)oc2C)c1 (stereo not drawn),.,i,.,.,.,.
COc1ccccc1CCC(=O)O,.,.,.,0.7%,.,-6.2%
[N-]=[N+]=N[C@@H]1[C@H](O)[C@H](CO)O[C@@H]1n1cnc2c(N)ncnc21,.,.,.,.,2.8%[10 µM],.
Cc1cc(C(Br)(Br)Br)nc2ccccc12,.,.,.,?,.,11.2µM*
Cn1c(Sc2ccc(Br)cc2)c(C=O)c2ccccc21,0.1%,i,10µM*,-22.1%,-60.5%,-4.1%
S=C(Nc1cc(Cl)cc(Cl)c1)NC1CCN(Cc2ccccc2)CC1,?,?,.,?,.,15.8µM*
c1cc2ccc3ccc(CN4CCOCC4)c4ccc(c1)c2c34,26.0%,i,-7.1%,-7.8%,-47.3%,-4.0%
